The record followed here is PubChem BioAssay (Tox21).

SMILES strings stand for the structures. Results filed as inconclusive are left out. The source made the active and inactive calls. Unless noted, calls come from the whole dose curve; as a rule, active = well fitted curve in the direction sought with a large enough effect in the repeat runs; inconclusive = weak or mixed curves; inactive = no such curve, though single readings can be large; an effect the other way counts as inactive or inconclusive.

The nature of assay [1]: qHTS assay to identify small molecule antagonists of the estrogen related receptor (ERR) signaling pathway - cell viability counter screen (AID 1224818).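 Note: series mostly up to about 46 µM; viability measured after 17.5 h of compound exposure.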 The method, boiled down:
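Here, ERR cells are plated at 2,000 cells per well, allowed 6 h to attach, and treated with compounds in DMSO for 17.5 h at 37 C. CellTiter-Fluor is then added and fluorescence read after 30 min.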
A general note: Quantitative high-throughput screening tests each substance at several concentrations.

Assay [2] can be described thus: qHTS assay to identify small molecule antagonists of the estrogen related receptor (ERR) signaling pathway (AID 1224819; note: nearly all actives have a fitted effect of over 50% in size; note: potency is the fitted concentration of half-maximal effect). The method, boiled down: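 LOPAC library screened for antagonism as reduced One-Glo luminescence in ERR reporter cells (2,000/well). Compounds were added after 6 h pre-incubation and left 18 h at 37C; reading followed a 30 min room-temperature reagent step.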

Assay [3] can be described thus: qHTS assay to identify small molecule agonists of the estrogen related receptor (ERR) signaling pathway (AID 1224820). Note: potency is the fitted concentration of half-maximal effect. A digest of the protocol:
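ERR reporter cells (NTP line) plated 2,000/well, incubated 6 h at 37 C/5% CO2, then pinned with compounds in DMSO and held 18 h at 37 C. One-Glo added; luminescence read after 30 min at room temperature.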

Assay [4] deals with estrogen-related receptor alpha (ERRalpha) with PGC-1alpha coactivator, human. The assay can be described thus: qHTS assay to identify small molecule antagonists of the estrogen related receptor signaling pathway with the pleiotropic PPARgamma coactivator (PGC) (AID 1224821; calls by dose curve;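 note: series mostly up to about 46 µM; lower luminescence signal means antagonism of PGC/ERR signalling; nearly all actives have a fitted effect of over 50% in size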). A digest of the protocol: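 Cells engineered for PGC/ERR signalling (line from NTP) were plated 6 h at 37 C/5% CO2, then exposed to DMSO-dissolved compound for 18 h at 37 C. Luciferase activity was read by One-Glo luminescence after 30 min at room temperature.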

A short description of assay [5]: qHTS assay to identify small molecule antagonists of the estrogen related receptor signaling pathway with the pleiotropic PPARgamma coactivator (PGC) cell viability counter screen (AID 1224822; note: potency is the fitted concentration of half-maximal effect;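 note: viability read after 17.5 h compound exposure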). The method, boiled down:
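qHTS format, DMSO compound stocks pin-transferred onto PGC/ERR cells 6 h after plating; 17.5 h exposure at 37 C, then CellTiter-Fluor fluorescence.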

A short description of assay [6]: qHTS assay to identify small molecule agonists of the estrogen related receptor signaling pathway with the pleiotropic PPARgamma coactivator (PGC) (AID 1224823). Note: potency is the fitted concentration of half-maximal effect. A digest of the protocol: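 PGC/ERR reporter cells were seeded, rested 6 h at 37 C/5% CO2, then exposed to compounds in DMSO by pin transfer for 18 h at 37 C. Luciferase activity was read as luminescence after One-Glo reagent and 30 min at room temperature.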

As to `COc1ccc(C(=O)NCc2cccnc2)cc1C(=O)NCc1cccnc1`, the Potency entry in assay [1], in assay [2], in assay [3], in assay [4], in assay [5] and in assay [6] was “inactive” throughout.

For `COc1cccc(-c2cc(=O)c3ccccc3o2)c1N`, the Potency result in assay [1], in assay [2], in assay [4] and in assay [5] was “inactive” each time. The Potency in assay [3] is 1.96 µM (active); in assay [6], 1.88 µM (active).

For the compound `O=c1cc(-c2ccccc2)[nH]c2nc(Cl)ccc12`, the Potency result in assay [1], in assay [2], in assay [3], in assay [4], in assay [5] and in assay [6] was “inactive” each time.

Turning to `CCCCCCCC/C=C\CCCCCCCC(=O)NCCO`, the Potency entry in assay [1], in assay [2], in assay [3], in assay [4], in assay [5] and in assay [6] was “inactive” in each case.

Take `O=C1CCC(c2ccc(-n3ccnc3)cc2)=NN1`: the Potency entry in assay [1], in assay [2], in assay [3], in assay [4], in assay [5] and in assay [6] was “inactive” throughout.

On to `CCCCCCCCCC[Si](C)(C)CCC(=O)NC(Cc1ccc(C)cc1)c1ccccc1` (stereo not given), for which the Potency entry in assay [1], in assay [2], in assay [3], in assay [4], in assay [5] and in assay [6] was “inactive” in each case.

For the compound `Nc1ccc(-c2nc3ccc(-c4nc5ccc(N)cc5[nH]4)cc3[nH]2)cc1`, the Potency result in assay [1], in assay [2], in assay [3], in assay [4], in assay [5] and in assay [6] was “inactive” in each case.

`O=C1NC(=O)/C(=C/c2ccc3c(c2)OC(F)(F)O3)S1`: the Potency entry in assay [1], in assay [2], in assay [4], in assay [5] and in assay [6] was “inactive” in each case. Moreover, the Potency in assay [3] was 3.16 µM (active).

Consider `S=c1[nH]c(-c2ccccc2)cn1-c1ccccc1`, for which the Potency result in assay [1], in assay [2], in assay [3], in assay [4], in assay [5] and in assay [6] was “inactive” each time.

In the case of `CCCn1c(=O)[nH]c(=O)c2[nH]cnc21`, the Potency result in assay [1], in assay [2], in assay [3], in assay [4], in assay [5] and in assay [6] was “inactive” throughout.

`COc1ccc(/C=C/C(=O)Nc2ccccc2C(=O)O)cc1OC`: the Potency entry in assay [1], in assay [2], in assay [4], in assay [5] and in assay [6] was “inactive” in each case. Further, the Potency in assay [3] is 1.68 µM (active).

`O=C(O)C1CN(CCCP(=O)(O)O)CCN1` (stereo not given): the Potency entry in assay [1], in assay [2], in assay [3], in assay [4], in assay [5] and in assay [6] was “inactive” each time.

In the case of `O=C(O)CC1CCCc2ccccc2C1O` (stereo not given), the Potency entry in assay [1], in assay [2], in assay [3], in assay [4], in assay [5] and in assay [6] was “inactive” in each case.

Consider `N=C(N)SCCN`, for which the Potency entry in assay [1], in assay [2], in assay [3], in assay [4], in assay [5] and in assay [6] was “inactive” in each case.

Turning to `Nn1nnc2ccccc21`, the Potency result in assay [1], in assay [2], in assay [3], in assay [4], in assay [5] and in assay [6] was “inactive” each time.

`O=C(O)CCC(C(=O)O)N1C(=O)c2ccccc2C1=O` (stereo not given): the Potency entry in assay [1], in assay [2], in assay [3], in assay [4], in assay [5] and in assay [6] was “inactive” each time.

`NC(CCCP(=O)(O)O)C(=O)O` (stereo not given): the Potency result in assay [1], in assay [2], in assay [3], in assay [4], in assay [5] and in assay [6] was “inactive” each time.

Consider `COc1cc(CNC(=O)CCCCCCC(C)C)ccc1O`, for which the Potency entry in assay [1], in assay [2], in assay [3], in assay [4], in assay [5] and in assay [6] was “inactive” throughout.

Regarding `Cn1cc(C2=C(c3ccc(Cl)cc3Cl)C(=O)NC2=O)c2ccccc21`, the Potency entry in assay [1], in assay [3], in assay [4], in assay [5] and in assay [6] was “inactive” in each case. Also, the Potency in assay [2] is 21.1 µM (active).

Turning to `COc1ccc2c(c1)CCC1C2CC[C@@]2(C)C1CC[C@@H]2NCCCCCCN1C(=O)C=CC1=O` (stereo not given in full), the Potency result in assay [1], in assay [2], in assay [3], in assay [4], in assay [5] and in assay [6] was “inactive” each time.

In the case of `Cc1cn([C@H]2CC(N=[N+]=[N-])[C@@H](CO)O2)c(=O)[nH]c1=O` (stereo not given in full), the Potency entry in assay [1], in assay [2], in assay [3], in assay [4], in assay [5] and in assay [6] was “inactive” each time.

Regarding `O=C(O)CCc1ccc(NCc2cccc(Oc3ccccc3)c2)cc1`, the Potency entry in assay [1], in assay [2], in assay [3], in assay [4], in assay [5] and in assay [6] was “inactive” in each case.

Regarding `N[C@@H](CCCC(=O)O)C(=O)O`, the Potency result in assay [1], in assay [2], in assay [3], in assay [4], in assay [5] and in assay [6] was “inactive” throughout.

With `Cc1ccc(O)c(N=Nc2ccccc2)n1`, the Potency entry in assay [1], in assay [2], in assay [4] and in assay [6] was “inactive” each time. The Potency in assay [3] is 8.41 µM (active); in assay [5], 5.52 µM (active).

With `O=C(/C=C/c1ccc(O)cc1)c1ccc(O)cc1O`, the Potency result in assay [1], in assay [2], in assay [3], in assay [4], in assay [5] and in assay [6] was “inactive” throughout.

`CCN(CC)CCOC(=O)c1cc(Cl)c(N)cc1OC`: the Potency entry in assay [1], in assay [2], in assay [3], in assay [4], in assay [5] and in assay [6] was “inactive” throughout.

`N[C@@H](Cc1ccc(O)c(I)c1)C(=O)O`: the Potency entry in assay [1], in assay [2], in assay [3], in assay [4], in assay [5] and in assay [6] was “inactive” throughout.

Turning to `CC(C)Cn1c(=O)n(C)c(=O)c2[nH]cnc21`, the Potency entry in assay [1], in assay [2], in assay [3], in assay [4], in assay [5] and in assay [6] was “inactive” throughout.

For the compound `CS(=O)(=O)c1ccc(-n2nc(C(F)(F)F)cc2-c2ccc(F)cc2)cc1`, the Potency entry in assay [1], in assay [2], in assay [3], in assay [4], in assay [5] and in assay [6] was “inactive” each time.

Consider `Cc1nc2c(OCc3ccccc3)cccn2c1CC#N`, for which the Potency result in assay [1], in assay [2], in assay [3], in assay [4], in assay [5] and in assay [6] was “inactive” each time.
